NS1 inh = qHTS Assay for Inhibitors of Influenza NS1 Protein Function | Potency, µM (top dose mostly 46.1 µM), without a hit: at the top dose activity, positive = more growth | hit rate 0.4% among 270,000; further: potency means the concentration at half of the fitted maximal effect; actives are rising curves; nearly all actives have a fitted effect of over 50% in size
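Recovery from NS1-induced slow growth read by OD600 in budding yeast switched to galactose assay medium (pH 6.0, -URA) at 1:100 dilution. Compound 23 nl per well; the matching strain lacking NS1 serves as control.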
AMA1 RON2 block = qHTS for Inhibitors of AMA1-RON; Towards Development of Antimalarial Drug Lead: Primary Screen | AlphaScreen AMA1-biotinylated RON2 peptide binding | Potency, µM (top dose mostly 58.2 µM), for the others: at the top dose activity change, negative = inhibition, hits mostly inhibitors | hit rate 0.2% among 360,000 | AID 720542, 2013; active means well fitted inhibition curve with a large enough effect; inconclusive means small, poorly fitted or top-dose-only effect; inactive means no such curve, though single readings can be large or run the other way;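 further: potency means the concentration at half of the fitted maximal effect; 0% = vehicle wells and -100% = peptide control; nearly all actives have a fitted effect of over 45% in size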
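AMA1 (3D7) with his tag at 25 nM final met compounds first, then biotinylated RON2 peptide at 25 nM; detection used donor plus acceptor beads, 10 µg/mL apiece, read by AlphaScreen after 30 min at room temperature.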
SARS PLpro yeast-1 = qHTS of Yeast-based Assay for SARS-CoV PLP | S. cerevisiae expressing SARS-CoV PLpro, growth rescue | Potency, µM (series often up to 32.9 µM), for inactives: top-dose activity, positive = growth rescue, most hits filed as activators | hit rate 0.19% among 330,000; further: potency means the concentration at half of the fitted maximal effect; 0% is about no effect; nearly all actives have a fitted effect of over 55% in size
SARS PLpro yeast-2 = qHTS of Yeast-based Assay for SARS-CoV PLP: Hit Validation. shares compounds with SARS PLpro yeast-1. yeast expressing SARS-CoV PLpro, growth phenotype rescue. calls only. hit rate 19% among 1,000. AID 652038, 2013; call rule not given here
Starred values were filed as active, the others as inactive; [ ] = another dose, or the depositor's remark. A selection: hits, their analogues and other compounds. The true share with any hit is near 0.65%. Unless noted, the call rests on the fitted dose curve.

CN(C(=O)c1ccccc1-c1ncc[nH]1)C1CCCN(Cc2ccccc2F)C1 (configuration not stated) was read as NS1 inh 2%, AMA1 RON2 block 6%, SARS PLpro yeast-1 16µM* and SARS PLpro yeast-2 inactive.
For CCc1nc2c(OCc3ccc(Cl)cc3Cl)cccn2c1N(C)C(=O)c1ccccc1F the results were AMA1 RON2 block -18%.
`CN(c1ccccc1)S(=O)(=O)c1ccc(Cl)c(C(=O)NCc2ccccc2CN2CCCC2)c1` gave AMA1 RON2 block -2% and SARS PLpro yeast-1 -3%.
`NC(=S)N/N=C/C=C/c1ccccc1` gave NS1 inh -22%, AMA1 RON2 block 23%[2.32 µM], SARS PLpro yeast-1 1.6µM* and SARS PLpro yeast-2 active.
`CC1CCN(C(=S)SCc2nc(N)nc(Nc3ccccc3)n2)CC1` gave NS1 inh -3%, AMA1 RON2 block -8% and SARS PLpro yeast-1 0%.
Cc1ccc(S(=O)(=O)N(C)C)cc1NC(=O)C(C)OC(=O)CC1CC2CCC1C2 (configuration not stated) was read as AMA1 RON2 block 4%.
`C[N+]1(C)[C@@H]2CC[C@H]1CC(OC(=O)C(c1ccccc1)c1ccccc1)C2` (some centres not stated) gave NS1 inh -1%, AMA1 RON2 block -1% and SARS PLpro yeast-1 -3%.
For COc1ccc(-c2cc(C(=O)N(C)Cc3nc4ccccc4c(=O)[nH]3)c3ccccc3n2)cc1OC the results were AMA1 RON2 block 15% and SARS PLpro yeast-1 3%.
`NC(=S)NN=C1C2CC3CC(C2)CC1C3` gave AMA1 RON2 block 22%, SARS PLpro yeast-1 inconclusive and SARS PLpro yeast-2 inactive.
CCCC(=O)NC(c1ccc(N(C)C)cc1)c1ccc2cccnc2c1O (configuration not stated) was read as NS1 inh -99%, AMA1 RON2 block -88%, SARS PLpro yeast-1 7.1µM* and SARS PLpro yeast-2 inconclusive.
`CSc1ccc(/C=C/C(=O)OCC(=O)NC2CCS(=O)(=O)C2)cc1` (configuration not stated) gave AMA1 RON2 block -1% and SARS PLpro yeast-1 -2%.
COc1ccc(CCNC(=O)CC(=O)N/N=C/c2ccc(Br)cc2)cc1OC was read as NS1 inh -6%, AMA1 RON2 block 13% and SARS PLpro yeast-1 -5%.
Cc1nn(-c2ccc([N+](=O)[O-])cc2)c2c1C(c1cccc(Br)c1)N1C(=N2)C(=O)Nc2ccccc21 (configuration not stated) was read as NS1 inh 21%, AMA1 RON2 block -3% and SARS PLpro yeast-1 10%.
`CCOC(=O)C1=C(C)N(c2ccccc2)C(=O)/C1=C\c1ccco1` gave NS1 inh -8%, AMA1 RON2 block -27% and SARS PLpro yeast-1 -1%.
CCN(CC(=O)Nc1cccc(OC)c1)C(=O)C1CCN(C(=O)Nc2ccccc2)CC1 was read as NS1 inh -4%, AMA1 RON2 block 5% and SARS PLpro yeast-1 -2%.
For O=C(COC(=O)c1cccnc1Cl)NC1CCCCCC1 the results were AMA1 RON2 block 36%, SARS PLpro yeast-1 3.2µM* and SARS PLpro yeast-2 inactive.
Screening Cc1cc(C)c(NC(=O)COC(=O)CSc2ccc(Br)cc2C)c(C)c1 returned NS1 inh -18%, AMA1 RON2 block 7% and SARS PLpro yeast-1 -5%.
COc1ccc(OC)c(NC(=O)COC(=O)c2ccc(S(=O)(=O)N3CCCCC3)cc2)c1 was read as AMA1 RON2 block -5%.
For COc1ccc(C(=O)NC(=S)NNC(=O)c2cnccn2)cc1OC the results were NS1 inh -3%, AMA1 RON2 block 23%, SARS PLpro yeast-1 4µM* and SARS PLpro yeast-2 inconclusive.
C[C@@]12CCC(=O)C=C1CC[C@H]1C2[C@@H](O)C[C@]2(C)[C@@H]1CC[C@@]2(O)C(=O)CO (some centres not stated) was read as NS1 inh -6%.
`Cn1c(SCC(=O)NC2CCCCC2)nnc1-c1ccncc1` gave NS1 inh -19%, AMA1 RON2 block 18% and SARS PLpro yeast-1 0%.
For Cn1c(=O)c(Cc2ccccc2)c(O)c2ccccc21 the results were NS1 inh -72%, AMA1 RON2 block 6%, SARS PLpro yeast-1 10µM* and SARS PLpro yeast-2 inconclusive.
`COc1ccc(S(=O)(=O)N2CCN(Cc3cccc(F)c3)CC2)cc1` gave AMA1 RON2 block -11%.
`CC(C)(C)OC(=O)C[C@H]1C/C=C\C[C@@H](CC(=O)N[C@@H](CO)Cc2ccccc2)C(=O)NC[C@H](c2ccccc2)OC1=O` gave AMA1 RON2 block 18%, SARS PLpro yeast-1 3.5µM* and SARS PLpro yeast-2 inactive.
For CCN(CC(=O)Nc1ccc(NC(C)=O)cc1)C(=O)/C=C/c1cccs1 the results were NS1 inh 2%, AMA1 RON2 block 36% and SARS PLpro yeast-1 -4%.
COC(=O)Cn1c(CN(C)Cc2ccccc2)nc2c1c(=O)n(C)c(=O)n2C was read as NS1 inh -5%, AMA1 RON2 block 5% and SARS PLpro yeast-1 -1%.
COc1ccc(/C=N/NC(N)=S)cc1OC(=O)c1ccccc1 was read as NS1 inh 12%, AMA1 RON2 block 20%, SARS PLpro yeast-1 11µM* and SARS PLpro yeast-2 inactive.
Screening CCN(C(=O)COC(=O)c1ccc(=O)n(Cc2ccccc2)n1)C1CCS(=O)(=O)C1 (configuration not stated) returned AMA1 RON2 block -21% and SARS PLpro yeast-1 -2%.
Screening CC1CN(C(=O)COC(=O)c2ccc(N(C)C)cc2)CC(C)O1 (configuration not stated) returned NS1 inh 7%, AMA1 RON2 block -4% and SARS PLpro yeast-1 0%.
`COc1cccc(C(Nc2ccccn2)c2oc(CO)cc(=O)c2O)c1` (configuration not stated) gave AMA1 RON2 block -19%, SARS PLpro yeast-1 11µM* and SARS PLpro yeast-2 inactive.
Screening CCn1cc(CN2CCc3c([nH]c4ccccc34)C2c2ccc(F)c(OC)c2)c(C)n1 (configuration not stated) returned NS1 inh -1%, AMA1 RON2 block -9% and SARS PLpro yeast-1 -1%.
For Cc1cccc(NC(=S)/N=C(\N)Nc2nc(C)c3ccc(C)cc3n2)c1 the results were NS1 inh 24%, AMA1 RON2 block 83% and SARS PLpro yeast-1 28%.
CC1CCCCC1NC(=O)C(Cc1ccccc1)NS(=O)(=O)c1cccs1 (configuration not stated) was read as NS1 inh 16%, AMA1 RON2 block -9%, SARS PLpro yeast-1 inconclusive and SARS PLpro yeast-2 inactive.
Screening COc1ccc(/C=C(/NC(=O)c2ccc(OC)cc2)C(=O)NCCc2c[nH]c3ccccc23)cc1 returned NS1 inh inconclusive, AMA1 RON2 block 2% and SARS PLpro yeast-1 1%.
COc1ccccc1CCCNC(=O)C1CCC(=O)N(CCc2ccc(Cl)cc2)C1 (configuration not stated) was read as NS1 inh -30%, AMA1 RON2 block -2% and SARS PLpro yeast-1 0%.
